Hits are enriched below; roughly 7.9% of the tested compounds scored in any of these assays.
HT1080-NT tox: kills 2HG-producing HT-1080-NT fibrosarcoma cells; HT-1080-NT fibrosarcoma viability, CellTiter-Glo ATP luminescence, 48 h; Potency, µM (titrated, usually from 46.1 µM), for the others: top-dose activity, negative = less viability, actives largely listed as cytotoxic; hit rate 1.6% among 360,000; AID 686970;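 note: NT is the 2HG producing partner of a matched IDH1 knockdown line; 0% = DMSO-treated cells and -100% = media-only wells without cells; nearly all actives have a fitted effect of over 55% in size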
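Luminescent CellTiter-Glo readout after 48 hours of compound exposure at 37 degrees C defined viability of HT-1080-NT cells. Activity was normalized to DMSO wells and cell-free media wells; concentration-response curves were fitted and assigned curve classes.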
SW480 rereplic: inducers of DNA re-replication in SW480 colon cancer cells. Potency, µM (series often up to 46.1 µM), inactives show top-dose re-replication activation, hits mostly activators. SW480 DNA re-replication, Hoechst DNA content imaging, 48 h. hit rate 1.8% among 340,000; note: % of control where 0% means no effect; nearly all actives have a fitted effect of over 55% in size
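Hoechst fluorescence of nuclei (405 nm excitation, 500-530 nm emission) measured by plate-scanning imager after 48 hr compound exposure at 37 C; re-replication scored as increased number of nuclei with elevated intensity.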
KB-3-1 cytotox: KB-3-1 parental cell cytotoxicity | KB-3-1 viability, CellTiter-Glo ATP luminescence, 72 h | Potency, µM (series often up to 46.1 µM), actives largely listed as cytotoxic | hit rate 1.4% among 400,000 | AID 1347075; note: % is set by controls: 0 for no effect and ±100 for the full control effect; nearly all actives have a fitted effect of over 60% in size
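Luminescent ATP read-out (CellTiter-Glo) measures survival of drug-naive KB-3-1 cells after 72 h compound exposure at 37 °C. Titration series was screened from lowest to highest concentration, with DMSO vehicle plates as background controls.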
MCF10A rerep: induces DNA re-replication in MCF 10a normal breast cells. MCF 10A DNA re-replication, Hoechst nuclear intensity, 48 h. Potency, µM (top dose mostly 46.1 µM), without a hit: at the top dose activity, positive = re-replication, usual class: activators. hit rate 2.9% among 350,000; note: % of control where 0% means no effect; nearly all actives have a fitted effect of over 50% in size
KB-V1 MDR tox: kills drug-selected multidrug resistant KB-V1 cells | KB-V1 MDR cells viability, CellTiter-Glo, 72 h | Potency, µM (titrated, usually from 46.1 µM), hits mostly cytotoxic | hit rate 3.4% among 400,000 | AID 1347076; note: % is set by controls: 0 for no effect and ±100 for the full control effect; nearly all actives have a fitted effect of over 60% in size
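Luminescent ATP read-out (CellTiter-Glo, 10 min) measures survival of drug-selected KB-V1 MDR cells after 72 h, 37 degrees C compound exposure. Medium: phenol-red-free DMEM, 10% FBS. Values from fitted concentration-response curves.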
HT1080 IDH1KD tx: kills HT-1080 cells with IDH1 knockdown; HT-1080 IDH1 knockdown viability, ATP luminescence, 48 h; Potency, µM (top dose mostly 46.1 µM), without a hit: at the top dose activity, negative = toxicity, actives largely listed as cytotoxic; hit rate 2% among 360,000; AID 686971;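 note: 0% = DMSO wells and -100% = cell-free medium wells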
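CellTiter-Glo luminescence after 48 h compound exposure at 37 degrees C of IDH1-knockdown HT-1080 cells in 5% FBS RPMI. %Activity scaled between DMSO wells and cell-free media wells, with curves fitted and assigned curve classes.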
Numbers without * were called inactive; [ ] = another dose, or the depositor's remark. Calls come from the whole dose curve; as a rule, active = well fitted curve in the direction sought with a large enough effect; inconclusive = small, poorly fitted or top-dose-only effect, or another doubt; inactive = no such curve, though single readings can be large; an effect the other way counts as inactive or inconclusive. Potency is the fitted concentration of half-maximal effect.

CN(C)c1ccc(/C=C/C(=O)c2c(O)c3ccccc3oc2=O)cc1 was read as HT1080-NT tox -10%, SW480 rereplic inconclusive, KB-3-1 cytotox inactive, MCF10A rerep 4%, KB-V1 MDR tox inactive and HT1080 IDH1KD tx 0%.
For COc1ccc(-c2cc(-c3ccccc3)no2)cc1 the results were HT1080-NT tox 2%, SW480 rereplic -5%, KB-3-1 cytotox inactive, MCF10A rerep -1%, KB-V1 MDR tox inactive and HT1080 IDH1KD tx 3%.
`Clc1ccc(C2=NN(c3ccccc3)C(c3ccco3)C2)cc1` (stereo not given) gave HT1080-NT tox 7%, SW480 rereplic 3.7µM*, KB-3-1 cytotox inactive, MCF10A rerep 0.73µM*, KB-V1 MDR tox inactive and HT1080 IDH1KD tx 9%.
Screening Cc1c(Cl)cccc1-n1ncc(C(=O)N2CCN(C)CC2)c1C1CCN(C(=O)OC(C)(C)C)CC1 returned KB-3-1 cytotox inactive and KB-V1 MDR tox inconclusive.
For COc1ccc(-c2ccc(-c3noc(-c4ccccc4C)n3)c(OC)n2)cc1 the results were HT1080-NT tox 18%, SW480 rereplic 2%, KB-3-1 cytotox inactive, MCF10A rerep 15µM*, KB-V1 MDR tox inactive and HT1080 IDH1KD tx 30%.
CN1CCN(C(=O)c2cc3c(c(-c4cccc(-c5cccnc5)c4)n2)[C@H](CCO)N(C(=O)CC2CC2)C3)CC1 was read as HT1080-NT tox 16%, KB-3-1 cytotox inconclusive, KB-V1 MDR tox inactive and HT1080 IDH1KD tx 11%.
Screening Cc1ccc(CSc2ccc3nnc(-c4ccccn4)n3n2)cc1 returned HT1080-NT tox 8%, SW480 rereplic 1%, KB-3-1 cytotox inactive, MCF10A rerep 0%, KB-V1 MDR tox inconclusive and HT1080 IDH1KD tx -23%.
Screening CN(Cc1cn[nH]c1-c1ccc2c(c1)OCO2)C1CCOCC1 returned HT1080-NT tox -3%, SW480 rereplic -1%, KB-3-1 cytotox inactive, MCF10A rerep 1%, KB-V1 MDR tox inactive and HT1080 IDH1KD tx 10%.
Screening O=C(Nc1nnc(CSCc2ccc(F)cc2)s1)c1cccc([N+](=O)[O-])c1 returned HT1080-NT tox 2%, SW480 rereplic inconclusive, KB-3-1 cytotox inconclusive, MCF10A rerep inconclusive, KB-V1 MDR tox 4.6µM* and HT1080 IDH1KD tx 0%.
`O=C(O)c1cc(S(=O)(=O)N(Cc2ccccc2)c2ccc(Cl)cc2)ccc1Cl` gave HT1080-NT tox -18%, SW480 rereplic inconclusive, KB-3-1 cytotox inactive, MCF10A rerep 21µM*, KB-V1 MDR tox inactive and HT1080 IDH1KD tx -1%.
For CCN(CC)CC(=O)Nn1c(C)nc2c(ncn2-c2ccccc2)c1=O the results were HT1080-NT tox 4%, SW480 rereplic -10%, KB-3-1 cytotox inactive, MCF10A rerep -1%, KB-V1 MDR tox inactive and HT1080 IDH1KD tx -1%.
O=C(Nc1nc(-c2ccc(S(=O)(=O)N3CCCCCC3)cc2)cs1)c1ccccc1 was read as HT1080-NT tox -11%, SW480 rereplic -3%, KB-3-1 cytotox inactive, MCF10A rerep 10%, KB-V1 MDR tox inactive and HT1080 IDH1KD tx -16%.
For Clc1cccc(Cl)c1/C=C/c1nc2ccccc2[nH]1 the results were HT1080-NT tox inconclusive, SW480 rereplic 21%, KB-3-1 cytotox inconclusive, MCF10A rerep 29%, KB-V1 MDR tox inconclusive and HT1080 IDH1KD tx inconclusive.
Screening COc1ccc(-c2cc(C(F)(F)F)nc(S(C)(=O)=O)n2)cc1 returned HT1080-NT tox 18µM*, SW480 rereplic 11%, KB-3-1 cytotox inconclusive, MCF10A rerep inconclusive, KB-V1 MDR tox inconclusive and HT1080 IDH1KD tx inconclusive.
CNC(=S)N=Nc1c(O)[nH]c2ccc(C(C)C)cc12 was read as HT1080-NT tox 1%, SW480 rereplic -33%, KB-3-1 cytotox inconclusive, MCF10A rerep 3%, KB-V1 MDR tox 21µM* and HT1080 IDH1KD tx -1%.
